The text below walks through data of PubChem BioAssay.

By inhibition is commonly meant the relative decrease from the control value, in per cent.

Assay [1] in a line: rapamycin-like changes in RPL19A-GFP expression – cell-based, S. cerevisiae, multiplex flow cytometry, primary screen (AID 1862; in the data active = percent of DMSO control GFP below about 86%;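 also: lower values mimic rapamycin by blocking the RPL19A rise seen in DMSO cells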). To be noted: S. cerevisiae RPL19A-GFP strain, flow cytometry fluorescence, 3 h; at 10 µM; stronger effect = lower value.
Assay [2] can be described thus: TOR pathway GLN3 branch reporter MEP2-GFP changes – S. cerevisiae, multiplex flow cytometry, primary screen (AID 1867;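 active = GFP response, as percent of the DMSO control, above the screen-wide mean plus 3 SD, about 139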;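 also: median GFP channel fluorescence of barcode-gated MEP2-GFP cells measured by flow cytometry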). To be noted: S. cerevisiae MEP2-GFP strain, 3 h, at 10 µM, stronger effect = higher value, 100% means same as DMSO wells. (A flow cytometer gives signals particle by particle.)
Assay [3] is described as follows: TOR pathway RTG branch CIT2 reporter changes – S. cerevisiae, GFP fusion, multiplex flow cytometry, primary screen (AID 1870;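 active = percent response above a set limit, the screen-wide mean plus 3 SD, cut at about 130% in these data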;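 also: barcoded CIT2-GFP strain pooled with four other GFP strains with rapamycin as positive control; median GFP fluorescence per well over plate mean of DMSO wells so 100% = DMSO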). To be noted: S. cerevisiae CIT2-GFP expression, 3 h, at 10 µM, stronger effect = higher value.
Assay [4] is described as follows: TOR pathway LAP4-GFP level changes – S. cerevisiae, multiplex flow cytometry, primary screen (AID 1873;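 active = GFP signal, as percent of the solvent control, above the screen mean plus 3 SD, about 149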). To be noted: S. cerevisiae LAP4-GFP expression, 3 h, at 10 µM, stronger effect = higher value.
The nature of assay [5]: yeast AGP1-GFP level changes, GLN3 branch – cell-based, multiplex flow cytometry, S. cerevisiae, primary screen (AID 1887;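 active = GFP signal above the screen-wide mean plus 3 SD, that is over about 124.5% of the solvent control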;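 also: AGP1-GFP fusion strain of S. cerevisiae within a five-strain barcoded multiplex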). To be noted: 3 h, at 10 µM, stronger effect = higher value.
Assay [6] is described as follows: reduced mouse 2C T cell binding to pMHC/ICAM-1 vesicles – MLPCN validation set, flow cytometry, LFA-1/ICAM-1 modulator project, pilot screen (AID 2523;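 active = response below a set limit, under 55% cells CD8-positive and vesicle-bound, and CD8 cells' 90th-percentile brightness under 279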;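 as to vesicle binding response: mean PE anti-B7-1 fluorescence of CD8+ cells relative to row control; 100% = QL9-loaded vesicles with DMSO vehicle in the same plate row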). To be noted: 2C mouse CD8+ T cells, at 7 µM, stronger effect = lower value; double positive events: measured here: CD8+/vesicle+ event percentage.
Assay [7] has as its target Integrin beta-1 (Homo sapiens) + Integrin alpha-4 (Homo sapiens) (UniProt P13612+P05556). The experiment in a line: alpha4beta1 integrin LIBS antibody binding reduction – U937 cells, HUTS-21 mAb, flow cytometry, validation set, VLA-4 allosteric modulator project, pilot screen (AID 2674;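 active = inhibition above 50%, about 3 SD of the validation set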;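 also: antibody binding induced by the VLA-4 ligand LDV present at three times its Kd; 0% = LDV ligand with antibody and no compound and 100% = antibody without LDV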). To be noted: HUTS-21 LIBS mAb binding, at 6.7 µM, stronger effect = higher value, binding induced by LDV ligand.

Assay [8] can be described thus: calorie-restriction mimetic ROS inhibitors, yeast – validation compound set, pilot screen (AID 2706;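 active = superoxide response below 65% of plate, a cut near 3 SD across the whole screen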;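 also: yeast exposed to compound for one week at 30 degrees C before staining; 100% = mean of all compound wells on the same plate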). To be noted: S. cerevisiae aging, superoxide DHE fluorescence; at 10 µM; stronger effect = lower value.
The target of assay [9] is Beta-adrenergic receptor kinase 1 (Homo sapiens) (UniProt P25098). Kind of assay: GRK2 binders displacing RNA aptamer, biochemical, validation, human GRK2, bead flow cytometry (AID 488806;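 active = aptamer binding inhibition above 30%, about 3 SD of noise from non-fluorescent compounds; inactive = inhibition at or below 30%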). To be noted: bead-bound GRK2, FAM-aptamer displacement, at 10 µM, stronger effect = higher value.
Assay [10] has as its target Beta-2 adrenergic receptor (Homo sapiens) (UniProt P07550). Kind of assay: agonist-induced loss of surface beta2AR – cell-based, FAP fluorogen, flow cytometry, validation set, pilot screen (AID 504459;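 active = percent response above 42, roughly 3 SD of non-fluorescent test compounds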;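 also: agonist-driven loss of surface beta2AR via internalization measured by FAP dye flow cytometry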). To be noted: Am2.2-beta2AR cells, at 10 µM, stronger effect = higher value.
Assay [11] addresses AP-2 complex subunit beta (Homo sapiens) (UniProt P63010). The experiment in a line: beta-arrestin/AP2 interaction blockers – biochemical, validation set, GST-AP2 beads, flow cytometry, pilot screen (AID 504541;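 active = inhibition above 54%, about 3 SD of non-fluorescent compounds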;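 also: AP2 carries R879A mutation and is captured from E. coli lysate; bead-bound FITC arrestin peptide fluorescence measuring arrestin peptide binding to AP2; 0% = DMSO wells and 100% = excess unlabeled arrestin peptide control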). To be noted: FITC arrestin peptide, at 10 µM, stronger effect = higher value, AP2 beta2 appendage fragment, R879A mutant.
Assay [12] in a line: cytosolic pH regulators acting via V-ATPase – S. cerevisiae, pHLuorin, HTS validation (AID 504600; in the data active = response above about 15%;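 also: plate controls were DMSO for no effect and reference compound for full effect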). To be noted: V-ATPase proton transport, at 10 µM, stronger effect = higher value.
In assay [13] the test system is anti-desmoglein-3 scFv antibody binding to human DSG3. The experiment in a line: blockers of pathogenic pemphigus antibody–desmoglein-3 binding – biochemical, validation compound set, bead-based, flow cytometry, pilot screen (AID 588368).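 Also: signal is the median channel fluorescence of bead-bound GFP antibody.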 To be noted: Protein G beads, DSG3-Fc, scFv-GFP binding, at 10 µM, stronger effect = lower value.
Assay [14] in a line: Nile Red efflux blockade in pump-expressing yeast – validation compound set, multiplex, phenotypic, pilot screen (AID 588506;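 active = efflux inhibition above 0.42, the validation set average plus 4 SD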;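 also: Nile Red retained in cells so higher fluorescence means more efflux inhibition; 0 = negative control wells and 1 = enniatin B 25 µM full block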). To be noted: S. cerevisiae pump-expressing triplex, Nile Red efflux flow cytometry; at 10 µM; stronger effect = higher value; the pumps come from Candida albicans.
In assay [15] the target is ATP-binding cassette sub-family B member 6 (Homo sapiens) (UniProt Q9NP58). Kind of assay: blockers of ABCB6-driven porphyrin uptake – K562-ABCB6 cells, flow cytometry, validation set, pilot screen (AID 588550;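 active = inhibition above the screen-wide mean plus 3 SD, about 51%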;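 also: 0% = DMSO wells and 100% = benzethonium chloride 70 µM positive control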). To be noted: K562-ABCB6 porphyrin accumulation, 1 h, at 10 µM, stronger effect = higher value.
Assay [16] is described as follows: AML differentiation inducers, ER-HoxA9 marrow cells – cell-based, GFP/MAC1 double positive, flow cytometry, validation set, primary screen (AID 588685;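 active = differentiation response of at least 50%, scaled between solvent and reference control, from cells with both markers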;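 also: compound exposure lasts four days before antibody staining and flow analysis; 0% = DMSO wells and 100% = 5 µM fulvestrant positive control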). To be noted: stronger effect = higher value, normalized: vehicle 0, fulvestrant 100.

Structures are written as SMILES. Inconclusive results are not listed. Active and inactive are the calls of the source.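 The calls were made as follows, unless noted: active = binding below the plate cutoff, the plate median minus 3 SD, with a reading above zero; inconclusive = below the plate cutoff but reading exactly zero; inactive = the rest.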

Sequence of AP-2 complex subunit beta (Homo sapiens) (P63010 whole entry, looked up, the tested form may be a part, one chain of several): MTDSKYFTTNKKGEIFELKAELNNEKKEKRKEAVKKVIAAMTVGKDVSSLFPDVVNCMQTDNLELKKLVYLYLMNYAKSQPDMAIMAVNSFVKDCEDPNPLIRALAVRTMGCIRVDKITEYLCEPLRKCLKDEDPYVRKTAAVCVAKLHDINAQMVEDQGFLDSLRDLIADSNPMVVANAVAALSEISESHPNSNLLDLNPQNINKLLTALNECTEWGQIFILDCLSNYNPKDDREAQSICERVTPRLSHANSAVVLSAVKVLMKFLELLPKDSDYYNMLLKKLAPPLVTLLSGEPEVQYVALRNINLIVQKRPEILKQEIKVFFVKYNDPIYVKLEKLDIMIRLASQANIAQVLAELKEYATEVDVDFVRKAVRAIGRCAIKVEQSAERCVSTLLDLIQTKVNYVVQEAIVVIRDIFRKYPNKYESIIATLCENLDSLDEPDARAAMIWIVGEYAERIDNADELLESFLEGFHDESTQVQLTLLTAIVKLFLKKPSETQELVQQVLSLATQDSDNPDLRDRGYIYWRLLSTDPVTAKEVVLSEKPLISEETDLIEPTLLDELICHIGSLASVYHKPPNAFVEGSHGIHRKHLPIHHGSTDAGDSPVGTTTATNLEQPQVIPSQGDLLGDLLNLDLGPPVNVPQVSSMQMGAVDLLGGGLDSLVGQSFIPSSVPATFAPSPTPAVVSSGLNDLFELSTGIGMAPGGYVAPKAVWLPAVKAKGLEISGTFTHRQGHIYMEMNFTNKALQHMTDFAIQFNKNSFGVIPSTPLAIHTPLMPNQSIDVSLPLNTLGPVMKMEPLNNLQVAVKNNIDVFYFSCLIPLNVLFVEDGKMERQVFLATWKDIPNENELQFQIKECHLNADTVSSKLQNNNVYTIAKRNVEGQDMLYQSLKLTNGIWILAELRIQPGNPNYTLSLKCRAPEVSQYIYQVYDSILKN
Sequence of Beta-2 adrenergic receptor (Homo sapiens) (P07550 whole entry, looked up): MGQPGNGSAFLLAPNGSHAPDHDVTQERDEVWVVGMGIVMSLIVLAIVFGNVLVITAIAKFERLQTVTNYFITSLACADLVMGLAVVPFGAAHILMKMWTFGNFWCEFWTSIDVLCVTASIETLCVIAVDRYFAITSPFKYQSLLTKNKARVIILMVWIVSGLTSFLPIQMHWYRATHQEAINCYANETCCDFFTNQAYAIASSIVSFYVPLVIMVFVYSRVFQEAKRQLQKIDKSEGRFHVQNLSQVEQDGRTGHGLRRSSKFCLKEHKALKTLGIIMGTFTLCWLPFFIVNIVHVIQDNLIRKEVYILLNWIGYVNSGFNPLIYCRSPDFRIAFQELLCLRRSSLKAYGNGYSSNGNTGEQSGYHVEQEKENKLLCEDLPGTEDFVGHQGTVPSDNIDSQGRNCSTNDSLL
Sequence of Beta-adrenergic receptor kinase 1 (Homo sapiens) (P25098 whole entry, looked up): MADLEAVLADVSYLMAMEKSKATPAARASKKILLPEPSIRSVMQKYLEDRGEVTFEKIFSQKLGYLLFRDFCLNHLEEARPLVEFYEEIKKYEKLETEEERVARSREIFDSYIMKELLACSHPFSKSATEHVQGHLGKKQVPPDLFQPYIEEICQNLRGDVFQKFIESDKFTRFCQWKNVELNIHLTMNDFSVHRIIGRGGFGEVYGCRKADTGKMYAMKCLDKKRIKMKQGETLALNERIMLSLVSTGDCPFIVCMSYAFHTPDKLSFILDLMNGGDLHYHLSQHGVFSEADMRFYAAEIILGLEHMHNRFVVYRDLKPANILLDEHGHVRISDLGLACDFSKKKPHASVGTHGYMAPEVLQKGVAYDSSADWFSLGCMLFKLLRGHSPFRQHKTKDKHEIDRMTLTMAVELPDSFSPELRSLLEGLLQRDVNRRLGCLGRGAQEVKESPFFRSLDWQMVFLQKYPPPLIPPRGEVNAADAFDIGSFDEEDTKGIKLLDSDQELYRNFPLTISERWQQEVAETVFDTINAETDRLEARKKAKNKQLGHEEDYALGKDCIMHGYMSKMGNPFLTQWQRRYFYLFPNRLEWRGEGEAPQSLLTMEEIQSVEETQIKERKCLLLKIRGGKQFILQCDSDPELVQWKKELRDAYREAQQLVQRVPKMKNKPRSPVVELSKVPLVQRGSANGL
Sequence of Integrin beta-1 (Homo sapiens) + Integrin alpha-4 (Homo sapiens) (P05556 whole entry, looked up): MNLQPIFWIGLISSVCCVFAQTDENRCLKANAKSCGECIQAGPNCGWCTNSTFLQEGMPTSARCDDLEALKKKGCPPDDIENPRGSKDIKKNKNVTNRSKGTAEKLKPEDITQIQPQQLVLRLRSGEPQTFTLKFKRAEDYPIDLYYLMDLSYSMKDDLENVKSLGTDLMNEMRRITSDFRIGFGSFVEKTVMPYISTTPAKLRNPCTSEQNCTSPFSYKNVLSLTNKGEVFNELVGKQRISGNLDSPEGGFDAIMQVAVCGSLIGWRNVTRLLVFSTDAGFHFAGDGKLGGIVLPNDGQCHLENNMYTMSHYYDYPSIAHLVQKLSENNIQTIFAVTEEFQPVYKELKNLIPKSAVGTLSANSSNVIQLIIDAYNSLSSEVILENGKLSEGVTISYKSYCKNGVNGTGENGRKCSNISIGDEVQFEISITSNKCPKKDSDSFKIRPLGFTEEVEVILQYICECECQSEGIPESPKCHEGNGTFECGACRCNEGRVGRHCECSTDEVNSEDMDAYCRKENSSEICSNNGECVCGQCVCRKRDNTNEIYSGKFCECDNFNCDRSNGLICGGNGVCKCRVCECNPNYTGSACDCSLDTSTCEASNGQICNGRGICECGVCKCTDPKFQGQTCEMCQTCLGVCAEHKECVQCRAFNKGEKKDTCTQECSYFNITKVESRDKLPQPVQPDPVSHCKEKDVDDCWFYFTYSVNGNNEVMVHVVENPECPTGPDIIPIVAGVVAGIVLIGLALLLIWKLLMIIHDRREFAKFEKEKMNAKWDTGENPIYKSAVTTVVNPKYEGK
Sequence of Integrin beta-1 (Homo sapiens) + Integrin alpha-4 (Homo sapiens) (P13612 whole entry, looked up): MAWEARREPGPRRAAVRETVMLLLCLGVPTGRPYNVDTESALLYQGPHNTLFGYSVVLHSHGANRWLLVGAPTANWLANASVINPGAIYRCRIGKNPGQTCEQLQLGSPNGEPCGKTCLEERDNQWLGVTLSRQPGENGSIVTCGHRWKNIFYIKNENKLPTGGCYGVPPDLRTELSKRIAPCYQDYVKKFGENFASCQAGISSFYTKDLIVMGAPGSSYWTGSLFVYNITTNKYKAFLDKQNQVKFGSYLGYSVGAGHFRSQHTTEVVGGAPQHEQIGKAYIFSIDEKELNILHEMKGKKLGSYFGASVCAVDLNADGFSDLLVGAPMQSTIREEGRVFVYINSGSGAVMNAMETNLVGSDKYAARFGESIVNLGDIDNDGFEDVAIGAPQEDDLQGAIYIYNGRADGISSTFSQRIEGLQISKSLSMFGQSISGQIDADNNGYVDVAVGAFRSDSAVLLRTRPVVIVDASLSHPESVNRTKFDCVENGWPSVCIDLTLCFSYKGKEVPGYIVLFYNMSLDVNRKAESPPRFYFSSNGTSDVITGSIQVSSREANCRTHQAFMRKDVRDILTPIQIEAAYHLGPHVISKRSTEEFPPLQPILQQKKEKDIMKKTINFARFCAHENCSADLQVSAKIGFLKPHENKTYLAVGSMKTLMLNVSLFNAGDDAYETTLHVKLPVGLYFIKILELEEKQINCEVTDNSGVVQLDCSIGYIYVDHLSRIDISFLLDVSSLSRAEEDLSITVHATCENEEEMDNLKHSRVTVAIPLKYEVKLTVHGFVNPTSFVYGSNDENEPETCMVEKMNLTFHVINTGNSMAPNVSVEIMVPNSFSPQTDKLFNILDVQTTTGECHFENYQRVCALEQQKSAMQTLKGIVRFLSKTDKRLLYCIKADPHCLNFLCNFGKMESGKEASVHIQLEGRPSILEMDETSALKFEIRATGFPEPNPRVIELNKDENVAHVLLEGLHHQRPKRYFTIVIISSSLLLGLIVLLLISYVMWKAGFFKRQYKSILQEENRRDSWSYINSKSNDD
Sequence of ATP-binding cassette sub-family B member 6 (Homo sapiens) (Q9NP58 whole entry, looked up): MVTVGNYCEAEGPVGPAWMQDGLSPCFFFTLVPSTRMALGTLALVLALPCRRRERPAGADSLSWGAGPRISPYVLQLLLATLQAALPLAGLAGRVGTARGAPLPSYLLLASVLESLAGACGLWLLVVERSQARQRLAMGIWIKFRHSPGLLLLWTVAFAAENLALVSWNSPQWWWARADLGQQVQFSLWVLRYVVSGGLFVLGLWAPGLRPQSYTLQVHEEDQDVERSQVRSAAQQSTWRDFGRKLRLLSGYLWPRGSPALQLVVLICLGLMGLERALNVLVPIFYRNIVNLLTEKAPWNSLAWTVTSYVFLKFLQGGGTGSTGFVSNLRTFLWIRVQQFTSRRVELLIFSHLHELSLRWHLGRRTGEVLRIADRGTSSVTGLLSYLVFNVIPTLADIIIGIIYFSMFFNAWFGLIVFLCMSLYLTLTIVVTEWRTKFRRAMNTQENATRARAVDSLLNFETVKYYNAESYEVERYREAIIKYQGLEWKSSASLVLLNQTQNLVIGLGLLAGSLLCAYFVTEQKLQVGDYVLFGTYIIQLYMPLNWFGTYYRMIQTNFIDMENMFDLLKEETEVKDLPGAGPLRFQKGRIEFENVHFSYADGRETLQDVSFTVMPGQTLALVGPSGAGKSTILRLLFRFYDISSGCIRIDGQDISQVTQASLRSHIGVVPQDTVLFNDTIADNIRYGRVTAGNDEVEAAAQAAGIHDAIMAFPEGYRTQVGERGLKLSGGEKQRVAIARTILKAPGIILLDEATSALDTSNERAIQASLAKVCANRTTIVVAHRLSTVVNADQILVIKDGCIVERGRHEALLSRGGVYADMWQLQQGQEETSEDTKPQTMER

On to `COc1cc(NC(=S)NC(=O)c2cccs2)ccc1NC(=O)C(C)C`, for which, in [1], the percent of DMSO control GFP is 99.7% (inactive). In addition, the GFP response vs DMSO in assay [2] is 108% (inactive); in assay [4], 124% (inactive). Besides, the percent response of DMSO control in assay [3] is 90.1% (inactive). The GFP response, % of DMSO in assay [5] is 101% (inactive). This molecule also gave a double positive events in assay [6] of 66.4%. Also, the vesicle binding response in [6] is 265% (inactive). The inhibition in assay [7] was -14.1% (inactive); in [11], -6.94% (inactive); in assay [15] it was 9% (inactive). For the same molecule, in assay [8], the superoxide response (% of plate) is 113% (inactive). In addition, the aptamer binding inhibition in assay [9] was 3% (inactive). The figures for the response in assay [10] and in [12] were -2.44% (inactive) and 1.32% (inactive), respectively. For the same molecule, the binding (% of control) in assay [13] was 96.8% (inactive). The efflux inhibition (fraction of control) in assay [14] is 0.05 (inactive). For the same molecule, the differentiation response in assay [16] was -28% (inactive).
Take `COc1ccc2oc(C)c(C(N)=O)c2c1`: the percent of DMSO control GFP in [1] is 99.5% (inactive). Besides, the results for the GFP response vs DMSO in assay [2] and in assay [4] were 109% (inactive) and 118% (inactive), respectively. Besides, the percent response of DMSO control in assay [3] was 91% (inactive). The GFP response, % of DMSO in assay [5] is 102% (inactive). This molecule had a double positive events in assay [6] of 61.6%. The vesicle binding response in assay [6] was 132% (inactive). Further, the values for the inhibition in assay [7], in assay [11] and in assay [15] were 6.4% (inactive), 7.21% (inactive) and -9% (inactive), respectively. Also, in assay [8], the superoxide response (% of plate) is 96% (inactive). In [9], the aptamer binding inhibition was 4% (inactive). In addition, the response in assay [10] was -0.3% (inactive); in assay [12], -6.34% (inactive). Moreover, the binding (% of control) in [13] was 100% (inactive). Also, the efflux inhibition (fraction of control) in assay [14] was -0.21 (inactive). The differentiation response in assay [16] was -8.8% (inactive).
`Cc1ccccc1NC(=O)c1c(C)cc(=O)oc1C`: in assay [1], the percent of DMSO control GFP was 106% (inactive). In addition, the GFP response vs DMSO is 101% (inactive) in [2] and 84.8% (inactive) in assay [4]. In addition, the percent response of DMSO control in assay [3] was 113% (inactive). The GFP response, % of DMSO in assay [5] was 99.2% (inactive). In assay [6], this molecule gave a double positive events of 67.4%. Also, in [6], the vesicle binding response is 771% (inactive). For the same molecule, the results for the inhibition in [7], in assay [11] and in assay [15] were 5.77% (inactive), -11.4% (inactive) and -3% (inactive), respectively. Further, the superoxide response (% of plate) in assay [8] is 83.4% (inactive). For the same molecule, the aptamer binding inhibition in assay [9] is 4% (inactive). In addition, the response in [10] was -4.18% (inactive); in assay [12] it was 1.91% (inactive). Moreover, the binding (% of control) in [13] was 92.7% (inactive). The efflux inhibition (fraction of control) in assay [14] was -0.2 (inactive). In addition, the differentiation response in assay [16] is -1.71% (inactive).
With `CC(C)OC(=O)C1C2C=CC3(CN(CC4CCCO4)C(=O)C13)O2` (stereo not given), in assay [1], the percent of DMSO control GFP was 99.1% (inactive). The GFP response vs DMSO in assay [2] was 104% (inactive); in assay [4], 117% (inactive). Further, the percent response of DMSO control in [3] was 98.6% (inactive). In addition, the GFP response, % of DMSO in [5] was 102% (inactive). Also, the double positive events in [6] turned out to be 58.9%. The vesicle binding response in assay [6] was 152% (inactive). The results for the inhibition in [7], in assay [11] and in assay [15] were -4.52% (inactive), -4.29% (inactive) and 7% (inactive), respectively. In addition, in [8], the superoxide response (% of plate) was 100% (inactive). Further, the aptamer binding inhibition in assay [9] was 1% (inactive). For the same molecule, the values for the response in assay [10] and in assay [12] were 1.99% (inactive) and -0.97% (inactive), respectively. In assay [13], the binding (% of control) was 98% (inactive). In addition, the efflux inhibition (fraction of control) in [14] was 0.19 (inactive). For the same molecule, the differentiation response in [16] is -16.8% (inactive).
For `C[C@]12CC[C@@H]3c4ccc(O)cc4CC[C@H]3[C@@H]1CCC2=O`, the percent of DMSO control GFP in assay [1] was 101% (inactive). In addition, the GFP response vs DMSO in [2] is 100% (inactive); in assay [4] it was 125% (inactive). The percent response of DMSO control in assay [3] was 95.4% (inactive). Besides, the GFP response, % of DMSO in assay [5] was 94.8% (inactive). In assay [6], this molecule registered a double positive events of 60.6%. In addition, the vesicle binding response in assay [6] is 34.4% (inactive). In addition, the inhibition in [7] was -13.9% (inactive); in assay [11], 9.61% (inactive); in [15], 8% (inactive). In addition, in [8], the superoxide response (% of plate) is 98.7% (inactive). For the same molecule, the aptamer binding inhibition in [9] is 2% (inactive). In addition, the results for the response in assay [10] and in assay [12] were -0.01% (inactive) and -0.09% (inactive), respectively. In addition, in assay [13], the binding (% of control) was 98.9% (inactive). Besides, the efflux inhibition (fraction of control) in assay [14] was -0.32 (inactive). The differentiation response in [16] is 0.24% (inactive).
